The whole screen tested about 52,000 compounds, of which about 1,700 (3.3%) were called active. Rule as the data show it: active = survival mostly below about 52% (no sharp cut-off); inactive = mostly above about 56%. This excerpt belongs to a sample that is enriched for actives.
test system: Wild type; experiment: S. aureus survival, RN4220 and DeltatarO strains – OD600, teichoic acid synthesis inhibitors, primary screen (AID 463173); settings: S. aureus RN4220 wild type/DeltatarO growth, OD600, 18 h, stronger effect = lower value, screened at 18.75 µg/mL (by protocol)

| SMILES | survival |
| --- | --- |
| Cc1ccc(Sc2ccc(N3CCCC(C(=O)Nc4ccc(F)cc4)C3)nn2)cc1 (configuration not stated) | 60% (inactive) |
| CSc1ccc(CCNC(=O)c2csc3c2CCCCC3)cc1 | 69% (inactive) |
| Cc1nc2ccccn2c(=O)c1NC(=O)c1ccc(C(F)(F)F)cc1 | -2% (active) |
| O=C(CN1C(=O)COc2ccc(S(=O)(=O)N3CCOCC3)cc21)NCc1ccc(Cl)cc1 | 78% (inactive) |
| CCN(CC(O)COc1ccc(OCC(O)CN(CC)C2CCCCC2)cc1)C1CCCCC1 (configuration not stated) | 109% (inactive) |
| Cc1ccc(N2CC(NC(=O)Cc3cccs3)CC2=O)cc1C (configuration not stated) | 19% (inactive) |
| COc1ccc2cc3cc(C(=O)NCc4ccc(C)cc4)oc3nc2c1 | 89% (inactive) |
| CCCN(CCC)CCNC(=O)c1cc(-c2ccc(Br)s2)nc2ccccc12 | 80% (inactive) |
| Clc1ccc(OCc2nc3ccccc3n2Cc2ccccc2)c(Cl)c1 | 7% (active) |
| Cc1ccc2nc(-c3ccncc3)c(Nc3ccccc3C)n2c1 | 101% (inactive) |
| CCc1ccc(NC(=O)c2ccc3oc(=O)n(Cc4ccccc4)c3c2)cc1 | 1% (active) |
| O=C(NCC1CCN(Cc2cccc(Cl)c2)CC1)Nc1cc(Cl)ccc1Cl | -1% (active) |
| Cc1cccc(CNC(=O)CCn2ccc3cc(S(=O)(=O)N4CCCC4)ccc32)c1 | 76% (inactive) |
| CC(=O)Nc1cc(-n2cnnn2)ccc1C | 98% (inactive) |
| CCn1c2c(c(=O)n3ncc(C(=O)Nc4ccc(F)cc4Cl)c13)CN(Cc1ccc(OC)cc1)CC2 | 14% (active) |
| CCc1ccc(C2=C(C)C(N3CCC(C(=O)NCc4ccc(C)o4)CC3)=NS2(=O)=O)cc1 | 63% (inactive) |
| Fc1ccc(C(c2nnnn2C2CCCC2)N2CCc3ccccc32)cc1 (configuration not stated) | 122% (inactive) |
| CCn1c(=O)cc(SCC(=O)NCc2ccc(F)cc2Cl)c2ccccc21 | 91% (inactive) |
| COC(=O)c1ccc(NC(=O)CCn2cccn2)cc1 | 88% (inactive) |

| SMILES | survival |
| --- | --- |
| COc1ccc2c(Sc3ccc(Cl)cc3)c(C(=O)NCCCN3CCCCC3)[nH]c2c1 | -1% (active) |
| CCCCNC(=O)CSc1nc2ccccc2nc1Cc1ccc(Cl)cc1 | 146% (inactive) |
| CC(CCc1ccccc1)NC(=O)CSc1n[nH]c(-c2ccc(F)cc2)n1 (configuration not stated) | 134% (inactive) |
| Cc1cc(C)c(NC(=O)c2oc3c(c2C)-c2[nH]ncc2CC3)c(C)c1 | 81% (inactive) |
| COc1c(Cl)cc(Cl)cc1C(=O)Nc1cccc(-c2nc3ccccc3o2)c1C | 125% (inactive) |
| Cc1ccc(Cl)cc1N1CCN(C(=O)c2cn(CC(C)C)c(=O)c3c2c2ccccc2n3C)CC1 | 87% (inactive) |
| COc1ccccc1Cc1nc2ccccc2nc1SCC(=O)Nc1cc(Cl)ccc1OC | 89% (inactive) |
| CCOc1ccc(C(=O)NCCc2sc(-c3ccc(C)cc3)nc2C)cc1 | -3% (active) |
| CCn1c(SCCN2CCCC2)nnc1C1CCCN(C(=O)c2ccc3c(c2)OCO3)C1 (configuration not stated) | 114% (inactive) |
| CCOc1ccc(-c2cc(NC(=O)Nc3ccccc3C(F)(F)F)c(C(=O)OC)s2)cc1 | 72% (inactive) |
| Cc1ccc(Cl)cc1Nc1nc2ccccc2c2nncn12 | 92% (inactive) |
| COC(=O)c1ccc(NC(=O)c2cccc3c2C(=O)N(C2CCCCC2)C3)cc1 | 88% (inactive) |
| COc1ccc(C(C(=O)NC2CCCC2)N(Cc2ccc(C)cc2)C(=O)c2ccn[nH]2)cc1OC (configuration not stated) | 103% (inactive) |
| COc1ccc(-n2c(=O)c3sc4ccccc4c3n(Cc3ccccc3)c2=O)cc1 | 81% (inactive) |
| Cc1ccc(-c2nn(-c3ccccc3)c3c2cnc2ccccc23)cc1C | 68% (inactive) |
| Cc1ccc2c(c1)c(=O)c(C(=O)c1ccncc1)cn2CC(=O)Nc1c(C)cccc1C | 72% (inactive) |
| Cc1ccc(C(c2sc3nc(-c4ccco4)nn3c2O)N2CCN(Cc3ccccc3)CC2)cc1 (configuration not stated) | 121% (inactive) |
| Nc1n[nH]c(N)c1N=Nc1ccc(Cl)cc1 | 107% (inactive) |
| COc1cc(NC(=O)C(CC(C)C)NS(=O)(=O)c2ccc3c(c2)oc(=O)n3C)c(C(=O)O)cc1OC (configuration not stated) | 124% (inactive) |

| SMILES | survival |
| --- | --- |
| COCCn1ccc2c(OCC(=O)Nc3cccc(OC)c3)cccc2c1=O | 90% (inactive) |
| O=C(Cn1c(=O)n(-c2ccccc2)c(=O)c2sc3ccccc3c21)NC1CCCC1 | 138% (inactive) |
| COc1ccc(OC)c(CNC(=O)c2cc(=O)[nH]c3ccc(S(=O)(=O)N4CCCCC4C)cc23)c1 (configuration not stated) | 1% (active) |
| CC1(c2ccccc2)CC(C)(C)N(C(=O)c2cccc(Cl)c2)c2ccccc21 (configuration not stated) | 6% (active) |
| COC(=O)c1ccccc1NC(=O)Cn1nc(C(F)(F)F)c2c1CCCC2 | -5% (active) |
| Cc1cccc(CNC(=O)c2cnc3c(-c4cccc(C)c4)c(C)nn3c2C)c1 | -1% (active) |
| O=C(CN1C(=O)C(c2ccc(F)cc2)=NC12CCCCCC2)Nc1ccc(F)c(Cl)c1 | 76% (inactive) |
| Cc1c(Cl)cccc1NC(=O)c1ccc2snnc2c1 | 106% (inactive) |
| CN(C)CCN(Cc1ccco1)C(=O)c1cc2c(s1)-c1ccccc1OC2 | 70% (inactive) |
| O=C(NCc1ccccc1)c1ccc2c(c1)N(Cc1cccc(Cl)c1)C(=O)c1ccccc1S2(=O)=O | 74% (inactive) |
| Cn1cc(S(=O)(=O)N2CCCCCC2)cc1C(=O)N1CCN(c2ccc(F)cc2)CC1 | 71% (inactive) |
| COCCNC(=O)CSc1nc2cc3c(cc2c(=O)n1CCCCCC(=O)NCc1ccc(OC)cc1)OCO3 | 63% (inactive) |
| COc1cccc(C(=O)Nc2nc(-c3nnn(-c4cccc(Cl)c4C)c3C)ns2)c1 | -6% (active) |
| CC(=O)Nc1ccc(NC(=O)c2cc3c(=O)n(Cc4cccnc4)ccc3nc2C)cc1 | 65% (inactive) |
| CCCCc1ccc(NC(=O)c2ccc3c(c2)CCN3S(=O)(=O)CC)cc1 | 80% (inactive) |
| CCCCCOC(=O)CSc1ncnc2c1sc1nc(N3CCOCC3)c3c(c12)CCCC3 | 61% (inactive) |
| Cc1ccccc1OCC(=O)OCc1cc(=O)n2ccsc2n1 | 82% (inactive) |
| CCc1ccc(CNC(=O)CSc2c3c(nc4ccc(Cl)cc24)CCCC3)cc1 | 76% (inactive) |
| CN1CCN(C(=O)/C=C\C(=O)O)CC1 | 122% (inactive) |

Source: PubChem BioAssay AID463173 (ICCB-Longwood Screening Facility, Harvard Medical School, 2010)
